The whole screen tested about 76,000 compounds, of which about 1,900 (2.5%) were called active. Roughly 5% stayed inconclusive and do not appear here. The sample holds actives, similar compounds and a random draw of the others, so the mix is not that of the screen. Calls come from the whole dose curve; as a rule, active = well fitted inhibition curve with a large enough effect; inconclusive = small, poorly fitted or top-dose-only effect; inactive = flat fitted curve, though single readings scatter.
These compounds were tested against Luciferin 4-monooxygenase (Photinus pyralis) (UniProt P08659) (assay: Firefly luciferase inhibition profiling of diverse chemical library using quantitative high-throughput screening). Conditions: purified P. pyralis luciferase, luminescence, biochemical; series mostly up to 115 µM; activity change, negative = inhibition: at the top concentration.
Sequence of Luciferin 4-monooxygenase (Photinus pyralis) (P08659 whole entry, looked up): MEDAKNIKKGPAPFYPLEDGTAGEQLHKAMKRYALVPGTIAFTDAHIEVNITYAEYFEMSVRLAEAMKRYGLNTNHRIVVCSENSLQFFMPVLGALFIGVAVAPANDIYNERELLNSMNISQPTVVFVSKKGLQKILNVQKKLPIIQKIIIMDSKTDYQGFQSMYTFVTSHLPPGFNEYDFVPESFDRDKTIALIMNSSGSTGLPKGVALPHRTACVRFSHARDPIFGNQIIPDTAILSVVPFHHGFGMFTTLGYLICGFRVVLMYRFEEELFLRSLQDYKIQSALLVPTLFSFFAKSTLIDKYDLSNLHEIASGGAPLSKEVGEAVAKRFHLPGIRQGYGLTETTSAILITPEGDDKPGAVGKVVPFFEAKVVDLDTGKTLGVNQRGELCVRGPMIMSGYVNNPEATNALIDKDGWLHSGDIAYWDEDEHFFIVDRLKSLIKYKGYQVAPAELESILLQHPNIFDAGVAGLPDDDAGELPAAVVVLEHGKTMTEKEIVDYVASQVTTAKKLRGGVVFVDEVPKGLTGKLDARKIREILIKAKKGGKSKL
In short: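 FLuc 10nM, D-luciferin 10uM, ATP 10uM, Mg acetate 10mM, Tris acetate pH 7.5, Tween/BSA; cpd qHTS; enzyme added last; CCD luminescence.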
% is set by controls: 0 for no effect and ±100 for the full control effect; potency is the fitted concentration of half-maximal effect.
Note: nearly all actives have a fitted effect of over 65% in size.

Row | Structure (SMILES) | activity change, negative = inhibition | Potency
1 | COc1ccccc1C1CCN(Cc2cn(-c3ccccc3)nn2)CC1 | 1.57% (inactive) | –
2 | CC(C)c1noc([C@H]2C[C@@H]3C(=O)NCCCCCCN(C(=O)Cc4cccnc4)[C@@H]3C2)n1 | -15.9% (inactive) | –
3 | CCOc1cccc(CNC(=O)c2ccc3c(c2)N(S(C)(=O)=O)CC3)c1 | -22.4% (inactive) | –
4 | Cc1cc(CN(C)C(=O)c2cc(COc3ccc(F)cc3F)on2)n[nH]1 | -9.52% (inactive) | –
5 | COCc1nc(-c2ccc(NC(=O)Cn3nc4c(cc3=O)CCCC4)cc2)n[nH]1 | 5.99% (inactive) | –
6 | COc1cc(Cl)ccc1C(=O)N1CCC[C@H]1c1nc(-c2ccccc2)no1 | 12.2% (inactive) | –
7 | Cc1ccc2nc(CO[C@H]3CN(C4CCOCC4)C[C@H]3F)[nH]c2c1 | -2.41% [at 172 µM] (inactive) | –
8 | CCN1c2cc(C(=O)Nc3ccccc3)ccc2C(=O)N2CCCC21 (stereo unspecified) | -13.5% (inactive) | –
9 | COc1ccc(OC)c(S(=O)(=O)N2CCCCCCNC(=O)CC2c2ccccc2)c1 (stereo unspecified) | -6.43% (inactive) | –
10 | CN1C(=O)C(CC(=O)N2CCC(C#N)CC2)(Cc2ccccc2)c2ccccc21 (stereo unspecified) | -4.01% (inactive) | –
11 | O=C(NCC1CN(Cc2ccccc2)CC12CN(c1ccccc1)C2)Nc1ccccc1 (stereo unspecified) | 2.68% [at 172 µM] (inactive) | –
12 | O=C(Nc1ccccc1)c1nc2c(o1)CCN(Cc1cccc(Cl)c1)CC2 | – | 1.58 µM (active)
13 | CCC(C(=O)Nc1ccc2c(c1)CN(Cc1cc(F)cc(F)c1)C(=O)CO2)c1ccccc1 (stereo unspecified) | 1.72% (inactive) | –
14 | Cc1ccc(-c2ccc3nnc(CNC(=O)c4ccccn4)n3n2)cc1 | 0% (inactive) | –
15 | CCCn1c(C)cnc1CC1CCN(C(=O)CCOC)CC1 | -2% (inactive) | –
16 | COc1ccc(CNC(=O)C[C@@H]2CCNC[C@@H]2Cc2cc(-c3ccc(C(C)(C)C)cc3)on2)cc1OC | 0.217% (inactive) | –
17 | CN(C)c1cccc(-c2ncc3c(n2)OCCN(Cc2ccc(F)cc2F)C3=O)c1 | -18.6% [at 172 µM] (inactive) | –
18 | COc1cccc(-c2ncc3c(n2)OCCN(Cc2ccc(F)cc2F)C3=O)c1OC | -12.3% [at 172 µM] (inactive) | –
19 | O=C(Nc1ccc(Cl)cc1)C1CCN(C(=O)c2ncn3c2COC(c2ccc(F)cc2)C3)CC1 (stereo unspecified) | – | 22.4 µM (active)
20 | CN1c2cc(C(=O)Nc3ccc(F)c(F)c3)ccc2C(=O)N2CCCCCC21 (stereo unspecified) | – | 5.62 µM (active)
21 | COc1ccc(CC(=O)NC[C@@H]2C=C(C)[C@H](Cc3nc4ccncc4[nH]3)C[C@H]2C(C)C)cc1 | 4.96% (inactive) | –
22 | Fc1ccc2oc([C@H]3CCN(C4CCOCC4)C3)nc2c1 | -11% [at 230 µM] (inactive) | –
23 | O=C(NCc1nnc2c(-c3nc(C4CC4)no3)cccn12)c1cccnc1 | -0.5% (inactive) | –
24 | O=C(NCc1ccc(F)c(Cl)c1)C1CCN(C(=O)c2ncn3c2COC(c2ccccc2)C3)CC1 (stereo unspecified) | – | 11.2 µM (active)
25 | CN(C)C[C@@H]1CN(Cc2ccccn2)C[C@H]1NC(=O)c1ccc2cc[nH]c2c1 | -1.46% (inactive) | –
26 | Cc1cccc(S(=O)(=O)N2CCc3c(C(=O)NC(C)C)cccc32)c1 | 8.99% (inactive) | –
